Laboratory results reported in PubChem BioAssay AID2314 (National Center for Advancing Translational Sciences (NCATS), 2010).
Screen size: about 300,000 compounds; about 37,000 (12%) were called active. Shown is part of a subset that was picked to be rich in actives. Unmarked numbers belong to inactive results. Rule as the data show it: active = max response mostly above about 13% (no sharp cut-off); inactive = mostly below about 14%.

Assay: Cycloheximide Counterscreen for Small Molecule Inhibitors of Shiga Toxin; also: read at 38.3 µM for the half of the compounds with a filed dose; 0% is about no effect
Settings: cell reporter, cycloheximide protein synthesis inhibition counterscreen; stronger effect = higher value

SMILES | max response
CCCc1nnc(NC(=O)c2cccs2)s1 | 12.8% (active)
CC1CCN(c2c(NCc3ccc(C(=O)NCc4ccccc4)cc3)c(=O)c2=O)CC1 | 3.3%
C=CCn1c(C23CC4CC(CC(C4)C2)C3)n[nH]c1=S | -2.9%
COc1ccccc1N1CC(C(=O)Nc2nnc(SCC(=O)NCC3CCCO3)s2)CC1=O (centres undefined) | 8.07%
CCN(CC)CCNC(=O)c1ccc(NS(=O)(=O)c2ccc3c(c2)OCCO3)cc1 | 2.7%
Cc1ccc(O)c(CNc2nc3ccccc3[nH]2)c1 | 19.7% (active)
CCN(CC)C(=O)CC1(c2ccccc2OC)CCOC(C(C)C)C1 (centres undefined) | -2.61%
C=CCOc1ccccc1/C=N/NC(=O)Cc1ccccc1 | 9.84%
COc1ccc(C)cc1NC(=O)CSc1ccc(Cl)cc1 | 2.38%
O=C(NCCc1ccc2c(c1)OCCO2)c1cc2ccccc2o1 | 8.84%
CCn1c(CSc2nc(C)cc(C)n2)nnc1SCC(N)=O | -2.49%
CCCC1=Nc2cc(C(=O)NCCN3CCCC3)ccc2Sc2ccccc21 | -5.31%
Cc1cc(C)c(S(=O)(=O)c2ccc(F)cc2C)c(=O)[nH]1 | 0.432%
O=S(=O)(O)c1nc2ccccc2n1Cc1ccc(Cl)cc1Cl | -2.23%
CCC(C)c1ccccc1NC(=O)CN(C)CC(=O)Nc1ccccc1SC (centres undefined) | -13.3%
C=CCn1c(=NC(=O)c2cccs2)sc2cc(NC(C)=O)ccc21 | 16.5% (active)
COc1cccc2cc(C(N)=O)/c(=N\NC(=O)c3ccccc3)oc12 | 36.9% (active)
O=C(CCc1ccc(S(=O)(=O)NC2CCCCC2)cc1)NCc1ccccc1 | -1.16%
CC(=O)Nc1ccc(/C=N/NC(=O)c2cccs2)cc1 | 58.5% (active)
Cc1cc2cc3c(cc2nc1SCC(=O)Nc1c(C)cccc1C)CCC3 | 0.976%
CCOc1ccc(NC(=O)CC(Cc2ccc(Cl)cc2)C(=O)O)cc1 (centres undefined) | -1.1%
COCCN(Cc1cc2cc3c(cc2nc1Cl)OCO3)C(=O)c1cccc(C)c1 | 5.64%
O=C(c1ccc(F)cc1)C1CCN(Cc2cn[nH]c2-c2ccccc2)CC1 | -1.57%
O=C(N/N=C/c1ccc(Cl)cc1)c1nc2ccc([N+](=O)[O-])cc2c(=O)[nH]1 | -1.53%
CC(C)C(NS(=O)(=O)c1ccc(-c2ccc(Br)cc2)cc1)C(=O)O (centres undefined) | 7.4%
C/C(=N\NC(=O)c1ccccc1C)c1ccc(N2CCOCC2)cc1 | 18.1% (active)
COc1ccc(NC(=O)c2cn(CCC#N)nc2-c2ccc([N+](=O)[O-])cc2)cc1 | -3.78%
O=C(CN1CCN(c2ccccc2)CC1)Nc1ccc(F)cc1 | 0.655%
O=C(NCC(=O)N1CCC2(CC1)NCCc1[nH]cnc12)c1ccc(Br)cc1 | 1.26%
